# PubChem BioAssay (EPA / NIEHS)
# Where “and” joins values, the source holds several entries; their conditions need not be identical. Equal values may be shown once. Where a structure was tested more than once in an assay, its records may differ in their call. Calls of active or inactive are those of the source. The calls were made as follows: active = hit-call score of the fitted dose curve at least 0.9, where 1 is the maximum; inactive = score below 0.9.
# What was measured:
# [1] = read-out: Interleukin-1 alpha (IL1a), IL1A (gene 3552); experiment: BSK_KF3CT_IL1a: BioMAP Diversity Plus: KF3CT Assay for Interleukin-1 alpha (IL1a) Biomarker Activity (AID 2283070); conditions: primary human keratinocytes with fibroblasts; actives raise or lower the signal
# How it was run: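 Primary human keratinocyte plus foreskin fibroblast co-culture, dosed and measured at 24 h in 96-well plates. IL-1a level quantified by ELISA; bidirectional fit relative to DMSO.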
# [2] = read-out: TIMP metallopeptidase inhibitor 2 (TIMP2), TIMP2 (gene 7077); experiment: BSK_KF3CT_TIMP2: BioMAP Diversity Plus: KF3CT Assay for TIMP metallopeptidase inhibitor 2 (TIMP2) Biomarker Activity (AID 2283071); conditions: primary human keratinocytes with fibroblasts; actives raise or lower the signal
# How it was run: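 Cells: human keratinocytes co-cultured with foreskin fibroblasts. Treat with chemical, 24 h. Measure TIMP-2 by ELISA; fit curves bidirectionally vs DMSO baseline.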
# [3] = read-out: C-C motif chemokine 2 (Homo sapiens) (UniProt P13500); experiment: BSK_KF3CT_MCP1: BioMAP Diversity Plus: KF3CT Assay for Monocyte Chemoattractant Protein 1 (MCP1/CCL2) Biomarker Activity (AID 2283073); conditions: primary human keratinocytes with fibroblasts; actives raise or lower the signal
# How it was run: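 Human keratinocyte plus foreskin fibroblast primary co-culture exposed to chemical for 24 h. MCP-1 levels measured by ELISA. Bidirectional curve fitting relative to DMSO negative control as baseline.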
# [4] = read-out: Matrix Metallopeptidase 9 (MMP9), MMP9 (gene 4318); experiment: BSK_KF3CT_MMP9: BioMAP Diversity Plus: KF3CT Assay for Matrix Metallopeptidase 9 (MMP9) Biomarker Activity (AID 2283074); conditions: primary human keratinocytes with fibroblasts; actives raise or lower the signal;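 as to AC50: MMP9 protein level quantified by ELISA in the co-culture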
# How it was run: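 Human keratinocyte and foreskin fibroblast co-culture exposed to chemicals for 24 h; MMP9 biomarker measured by ELISA, bidirectional fitting relative to DMSO; cytotoxicity tracked by SRB total protein staining in parallel cultures.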
# [5] = read-out: urokinase plasminogen activator (uPA), PLAU (gene 5328); experiment: BSK_KF3CT_uPA: BioMAP Diversity Plus: KF3CT Assay for urokinase plasminogen activator (uPA) Biomarker Activity (AID 2283075); conditions: primary human keratinocytes with fibroblasts; actives raise or lower the signal
# How it was run: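 Primary human keratinocyte/foreskin fibroblast co-culture exposed to chemical; uPA measured by ELISA at 24 h. Bidirectional fit versus DMSO, with parallel SRB total-protein staining for cytotoxicity.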
# CD40, CD40 (gene 958) = experiment: BSK_LPS_CD40: BioMAP Diversity Plus: LPS Assay for CD40 Biomarker Activity (AID 2283076); conditions: primary human HUVEC with PBMC; actives raise or lower the signal
# How it was run: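 Primary human umbilical vein endothelial cells co-cultured with peripheral blood mononuclear cells, LPS-stimulated, were dosed with chemical and read 24 h later. CD40 levels were measured by ELISA and fitted bidirectionally against DMSO as negative control and baseline.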
# [6] = read-out: E-selectin (Homo sapiens) (UniProt P16581); experiment: BSK_LPS_Eselectin: BioMAP Diversity Plus: LPS Assay for Eselectin Biomarker Activity (AID 2283077); conditions: primary human HUVEC with PBMC; actives raise or lower the signal
# How it was run: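 Human umbilical vein endothelial cells co-cultured with peripheral blood mononuclear cells under LPS stimulation; E-selectin measured by ELISA 24 h after chemical dosing. Activity fitted bidirectionally against DMSO as negative control and baseline.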
# [7] = read-out: Interleukin-8 (IL8), CXCL8 (gene 3576); experiment: BSK_LPS_IL8: BioMAP Diversity Plus: LPS Assay for Interleukin-8 (IL8) Biomarker Activity (AID 2283078); conditions: primary human HUVEC with PBMC; actives raise or lower the signal
# How it was run: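 Human umbilical vein endothelial cells co-cultured with PBMC were stimulated with LPS; IL-8 levels were measured by ELISA 24 h after chemical dosing. Activity was fitted bidirectionally against DMSO as negative control and baseline.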
# [8] = BSK_LPS_SRB: Viability Assessment in the BioMAP Diversity Plus: LPS Assay (AID 2283079); conditions: primary human HUVEC with PBMC;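 also: total protein by sulforhodamine B absorbance as a cytotoxicity measure; measured one day after compound addition; fitted in both directions against DMSO so loss or gain of signal counts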
# How it was run: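 Human umbilical vein endothelial cells co-cultured with PBMC (LPS system) were dosed for 24 h. Total protein was stained with 0.1% sulforhodamine B after 10% TCA fixation, read at 560 nm, and fitted bidirectionally against DMSO baseline.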
# [9] = read-out: Transforming growth factor beta 1 (TGFb1), TGFB1 (gene 7040); experiment: BSK_KF3CT_TGFb1: BioMAP Diversity Plus: KF3CT Assay for Transforming growth factor beta 1 (TGFb1) Biomarker Activity (AID 2283072); conditions: primary human keratinocytes with fibroblasts; actives raise or lower the signal
# How it was run: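 Primary human skin cells (keratinocytes, foreskin fibroblasts) were co-cultured, exposed to test chemical and sampled at 24 h. TGF-b1 levels were measured by ELISA and fitted bidirectionally relative to DMSO.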
# Sequence of E-selectin (Homo sapiens) (P16581 whole entry, looked up): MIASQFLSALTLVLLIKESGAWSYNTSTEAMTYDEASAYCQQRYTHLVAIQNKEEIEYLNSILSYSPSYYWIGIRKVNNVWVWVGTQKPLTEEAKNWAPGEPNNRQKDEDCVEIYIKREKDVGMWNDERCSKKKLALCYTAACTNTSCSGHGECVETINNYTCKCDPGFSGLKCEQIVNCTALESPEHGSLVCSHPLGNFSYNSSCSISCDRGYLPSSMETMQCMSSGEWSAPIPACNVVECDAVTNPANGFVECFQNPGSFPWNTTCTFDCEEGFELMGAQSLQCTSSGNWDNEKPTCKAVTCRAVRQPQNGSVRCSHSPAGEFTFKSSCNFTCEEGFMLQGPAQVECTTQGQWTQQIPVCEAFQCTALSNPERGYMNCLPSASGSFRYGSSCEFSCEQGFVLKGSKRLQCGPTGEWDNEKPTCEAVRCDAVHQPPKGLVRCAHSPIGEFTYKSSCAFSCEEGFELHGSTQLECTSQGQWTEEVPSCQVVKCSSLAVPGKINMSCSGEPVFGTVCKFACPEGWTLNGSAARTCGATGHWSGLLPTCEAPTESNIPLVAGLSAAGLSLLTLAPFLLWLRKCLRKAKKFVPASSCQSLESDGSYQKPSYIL
smiles,measurement,setting,value
OCCCC(F)(F)C(F)(F)C(F)(F)F,outcome,[1],inactive
same,outcome,[2],inactive
same,outcome,[3],inactive
same,outcome,[4],inactive
same,outcome,[5],inactive
same,outcome,"CD40, CD40 (gene 958)",inactive
same,outcome,[6],inactive
same,outcome,[7],inactive
N=C(N)C(F)(F)C(F)(F)C(F)(F)C(F)(F)C(F)(F)C(F)(F)C(F)(F)F,outcome,[1],inactive
same,outcome,[2],inactive
same,outcome,[3],inactive
same,outcome,[4],inactive
same,outcome,[5],inactive
same,AC50,"CD40, CD40 (gene 958)",41.5 µM (active)
same,outcome,"CD40, CD40 (gene 958)",inactive
same,AC50,[7],46.8 µM (active)
same,outcome,[7],inactive
same,AC50,[8],55.1 µM (active)
same,outcome,[8],inactive
FC(F)(F)C(F)(F)C(F)(F)C(F)(F)CCI,outcome,[1],inactive
same,outcome,[2],inactive
same,outcome,[3],inactive
same,outcome,[4],inactive
same,outcome,[5],inactive
same,outcome,"CD40, CD40 (gene 958)",inactive
same,outcome,[6],inactive
same,outcome,[7],inactive
O=C(Cl)C(F)(F)C(F)(F)C(F)(F)C(F)(F)C(F)(F)C(F)(F)C(F)(F)C(F)(F)F,outcome,[1],inactive
same,AC50,[2],45.7 µM (active) and 50.2 µM (active) and 49.8 µM (active)
same,AC50,[3],54.5 µM (active) and 53.2 µM (active)
same,outcome,[3],inactive
same,AC50,[4],43.6 µM (active) and 47.6 µM (active) and 54.8 µM (active)
same,outcome,[5],inactive
same,AC50,"CD40, CD40 (gene 958)",20.1 µM (active) and 48.8 µM (active)
same,outcome,"CD40, CD40 (gene 958)",inactive
same,AC50,[6],50.4 µM (active)
same,outcome,[6],inactive
same,AC50,[7],51.2 µM (active)
same,outcome,[7],inactive
CCc1c(Br)c(Br)c(Br)c(Br)c1Br,outcome,[1],inactive
same,outcome,[2],inactive
same,outcome,[9],inactive
same,outcome,[3],inactive
same,outcome,[4],inactive
same,outcome,[5],inactive
same,outcome,"CD40, CD40 (gene 958)",inactive
same,outcome,[6],inactive
same,outcome,[7],inactive
CCO[Si](CCC(F)(F)C(F)(F)C(F)(F)C(F)(F)C(F)(F)C(F)(F)F)(OCC)OCC,outcome,[1],inactive
same,outcome,[2],inactive
same,outcome,[3],inactive
same,outcome,[4],inactive
same,outcome,[5],inactive
same,AC50,"CD40, CD40 (gene 958)",1.4 µM (active)
same,outcome,"CD40, CD40 (gene 958)",inactive
same,outcome,[6],inactive
same,outcome,[7],inactive
CCc1ccc(C(c2ccc(CC)cc2)C(Cl)Cl)cc1,AC50,[1],20 µM (active)
same,AC50,[2],13 µM (active)
same,AC50,[9],20 µM (active)
same,AC50,[3],10.1 µM (active)
same,AC50,[4],11.9 µM (active)
same,outcome,[5],inactive
same,AC50,"CD40, CD40 (gene 958)",14.2 µM (active)
same,outcome,[6],inactive
same,outcome,[7],inactive
FC(F)(F)C(F)(F)C(F)(F)C(F)(F)C(F)(F)C(F)(F)CC1CO1 (configuration not stated),outcome,[1],inactive
same,outcome,[2],inactive
same,outcome,[3],inactive
same,outcome,[4],inactive
same,outcome,[5],inactive
same,outcome,"CD40, CD40 (gene 958)",inactive
same,outcome,[6],inactive
same,outcome,[7],inactive
CCCCCCCOC(=O)c1ccccc1C(=O)OCCCCCCC,outcome,[1],inactive
same,outcome,[2],inactive
same,outcome,[9],inactive
same,outcome,[3],inactive
same,outcome,[4],inactive
same,outcome,[5],inactive
same,outcome,"CD40, CD40 (gene 958)",inactive
same,outcome,[6],inactive
same,outcome,[7],inactive
CCN(CC)c1ccc2c(C)cc(=O)oc2c1,outcome,[1],inactive
same,outcome,[2],inactive
same,outcome,[9],inactive
same,outcome,[3],inactive
same,outcome,[4],inactive
same,outcome,[5],inactive
same,outcome,"CD40, CD40 (gene 958)",inactive
same,outcome,[6],inactive
same,outcome,[7],inactive
same,outcome,[8],inactive
C=CC/C=C/C/C=C/C/C=C/C,outcome,[1],inactive
same,outcome,[2],inactive
same,outcome,[9],inactive
same,outcome,[3],inactive
same,outcome,[4],inactive
same,outcome,[5],inactive
same,outcome,"CD40, CD40 (gene 958)",inactive
same,outcome,[7],inactive
CCCCCCCCCCCCCCCC[N+](C)(C)Cc1ccccc1,AC50,[1],3.72 µM (active)
same,AC50,[2],1.9 µM (active)
same,AC50,[9],1.02 µM (active)
same,AC50,[3],3.15 µM (active)
same,AC50,[4],1.76 µM (active)
same,AC50,[5],2.39 µM (active)
same,AC50,"CD40, CD40 (gene 958)",13 µM (active)
same,AC50,[7],5.25 µM (active)
O=S(=O)(OCCOC(F)(F)F)C(F)(F)F,outcome,[1],inactive
same,outcome,[2],inactive
same,outcome,[3],inactive
same,outcome,[4],inactive
same,outcome,[5],inactive
same,outcome,"CD40, CD40 (gene 958)",inactive
same,outcome,[6],inactive
same,outcome,[7],inactive
C#C[C@]1(O)CC[C@H]2[C@@H]3CCc4cc(OC)ccc4[C@H]3CC[C@@]21C,AC50,[1],3.97 µM (active)
same,AC50,[2],5.41 µM (active)
same,AC50,[9],2.14 µM (active)
same,outcome,[3],inactive
same,AC50,[4],7.71 µM (active)
same,AC50,[5],9.89 µM (active)
same,AC50,"CD40, CD40 (gene 958)",20 µM (active)
same,outcome,[7],inactive
CC(=O)Nc1ccc(N=Nc2cc(C)ccc2O)cc1,AC50,[1],20 µM (active)
same,outcome,[2],inactive
same,outcome,[9],inactive
same,outcome,[3],inactive
same,outcome,[4],inactive
same,outcome,[5],inactive
same,outcome,"CD40, CD40 (gene 958)",inactive
same,outcome,[7],inactive
same,outcome,[8],inactive
O=C(O)C(F)(F)C(F)(F)C(F)(F)C(F)(F)F,outcome,[1],inactive
same,outcome,[2],inactive
same,outcome,[3],inactive
same,outcome,[4],inactive
same,outcome,[5],inactive
same,outcome,"CD40, CD40 (gene 958)",inactive
same,outcome,[6],inactive
same,outcome,[7],inactive
CCCCOCCOCCOC(=O)CCCCC(=O)OCCOCCOCCCC,AC50,[1],2.19 µM (active)
same,outcome,[2],inactive
same,outcome,[9],inactive
same,outcome,[3],inactive
same,outcome,[4],inactive
same,outcome,[5],inactive
same,outcome,"CD40, CD40 (gene 958)",inactive
same,outcome,[6],inactive
same,outcome,[7],inactive
same,outcome,[8],inactive
